Reference: PubChem BioAssay
Calls of active or inactive are those of the source.

Legend:
[1] = optical density shifts of acrAB sulA E. coli – strain DRC41, OD650, 48 h, E. coli filamentation inducer project, primary screen (AID 1152); conditions: higher = more signal, called active from +8 up or from −8 down;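 note: E. coli MC1000 strain DRC41 lacking acrAB efflux pump and sulA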
[2] = probe aLefty1 binding on compound microarray – biochemical, small-molecule microarray, 635/667 nm fluorescence, primary screen (AID 1153); conditions: higher = more signal;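 note: score merges spot fluorescence with signal-to-noise ratio from the scanned slide images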
[3] = plasmodial surface anion channel blockers, osmotic lysis – cell-based, P. falciparum Indochina, OD700, 1 h, primary screen (AID 1154); conditions: P. falciparum Indochina infected RBC osmotic lysis, higher = more signal, called active from +8 up or from −8 down
[4] = plasmodial surface anion channel blockers, osmotic lysis – cell-based, P. falciparum Indochina, OD700, 2 h, primary screen (AID 1155);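 note: lysis reports solute entry through the parasite surface anion channel PSAC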; conditions: P. falciparum Indochina infected erythrocytes, higher = more signal, called active from +8 up or from −8 down
[5] = changes in parasitized red cell lysis, either direction – P. falciparum Indochina, OD700, 3 h, PSAC antagonist project, primary screen (AID 1156); conditions: P. falciparum-infected erythrocytes, osmotic lysis, higher = more signal, called active from +8 up or from −8 down
[6] = plasmodial surface anion channel blockers, osmotic lysis – cell-based, P. falciparum Indochina, OD700, 18 h, primary screen (AID 1157); conditions: P. falciparum Indochina infected erythrocytes, osmotic lysis OD700, 18 h; higher = more signal, called active from +8 up or from −8 down
[7] = S6 kinase pathway phospho-S6 level changes – cell-based, A549, cytoblot, luminescence, serum-stimulated, primary screen (AID 1158); conditions: 5 h, higher = more signal;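 note: serum-stimulated A549 lung adenocarcinoma cells; signal is phosphorylated S6 detected by cytoblot immunostaining with HRP secondary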
[8] = target: NADPH oxidase 2 (Homo sapiens) (UniProt P04839); experiment: compounds shifting NOX2 Amplex Red fluorescence – cell-based, HEK293-NOX2, PMA-stimulated, NOX inhibitor project, primary screen (AID 1159); conditions: 45 min, higher = more signal, called active from +8 up or from −8 down; note: test concentration not given here
[9] = target: NADPH oxidase 4 (Homo sapiens) (UniProt Q9NPH5); experiment: compounds shifting NOX4 Amplex Red fluorescence – cell-based, HEK293-NOX4, tetracycline-induced, NOX inhibitor project, primary screen (AID 1160); conditions: HEK293-NOX4, Amplex Red H2O2 fluorescence, 45 min; higher = more signal, called active from +8 up or from −8 down
[10] = target: NADPH oxidase 5 (Homo sapiens) (UniProt Q96PH1); experiment: compounds shifting NOX5 Amplex Red fluorescence – cell-based, HEK293-NOX5, NOX inhibitor project, primary screen (AID 1161); conditions: HEK293-NOX5, ionomycin, 45 min, higher = more signal
NADPH oxidase 5 (Homo sapiens), sequence (Q96PH1 whole entry, looked up): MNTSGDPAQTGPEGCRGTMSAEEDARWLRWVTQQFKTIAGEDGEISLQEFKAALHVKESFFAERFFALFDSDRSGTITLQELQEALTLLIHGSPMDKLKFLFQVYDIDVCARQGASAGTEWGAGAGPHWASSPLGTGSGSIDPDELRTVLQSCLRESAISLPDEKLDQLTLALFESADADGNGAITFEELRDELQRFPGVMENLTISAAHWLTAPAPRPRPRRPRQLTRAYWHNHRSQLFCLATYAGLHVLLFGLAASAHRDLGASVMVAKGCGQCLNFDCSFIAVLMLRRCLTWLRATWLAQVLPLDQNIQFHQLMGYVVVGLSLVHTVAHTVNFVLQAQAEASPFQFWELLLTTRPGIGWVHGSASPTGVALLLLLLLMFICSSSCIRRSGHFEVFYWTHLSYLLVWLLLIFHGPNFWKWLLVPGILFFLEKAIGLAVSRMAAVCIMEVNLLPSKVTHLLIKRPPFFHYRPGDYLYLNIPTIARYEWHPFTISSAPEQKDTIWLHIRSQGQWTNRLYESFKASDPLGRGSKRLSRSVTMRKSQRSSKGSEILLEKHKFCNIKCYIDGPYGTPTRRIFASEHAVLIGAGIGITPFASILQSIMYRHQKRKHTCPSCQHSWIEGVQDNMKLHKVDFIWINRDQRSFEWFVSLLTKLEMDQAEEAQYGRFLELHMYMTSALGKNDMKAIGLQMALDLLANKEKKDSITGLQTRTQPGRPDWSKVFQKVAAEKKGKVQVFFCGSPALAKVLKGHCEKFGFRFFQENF

NADPH oxidase 2 (Homo sapiens), sequence (P04839 whole entry, looked up): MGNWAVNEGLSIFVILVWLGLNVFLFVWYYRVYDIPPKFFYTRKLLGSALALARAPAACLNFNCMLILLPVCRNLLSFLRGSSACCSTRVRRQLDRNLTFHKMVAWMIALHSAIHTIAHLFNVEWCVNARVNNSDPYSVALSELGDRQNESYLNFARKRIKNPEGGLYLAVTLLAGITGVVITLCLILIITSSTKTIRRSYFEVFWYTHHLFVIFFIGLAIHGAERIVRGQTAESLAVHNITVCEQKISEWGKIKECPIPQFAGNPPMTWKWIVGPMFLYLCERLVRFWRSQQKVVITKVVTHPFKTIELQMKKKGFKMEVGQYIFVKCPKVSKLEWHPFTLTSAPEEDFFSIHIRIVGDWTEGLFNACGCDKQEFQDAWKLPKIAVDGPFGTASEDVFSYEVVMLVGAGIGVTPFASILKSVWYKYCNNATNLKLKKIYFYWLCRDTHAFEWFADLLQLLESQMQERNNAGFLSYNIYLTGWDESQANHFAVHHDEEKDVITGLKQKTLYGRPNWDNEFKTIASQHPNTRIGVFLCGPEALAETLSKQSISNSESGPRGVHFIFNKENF
NADPH oxidase 4 (Homo sapiens), sequence (Q9NPH5 whole entry, looked up): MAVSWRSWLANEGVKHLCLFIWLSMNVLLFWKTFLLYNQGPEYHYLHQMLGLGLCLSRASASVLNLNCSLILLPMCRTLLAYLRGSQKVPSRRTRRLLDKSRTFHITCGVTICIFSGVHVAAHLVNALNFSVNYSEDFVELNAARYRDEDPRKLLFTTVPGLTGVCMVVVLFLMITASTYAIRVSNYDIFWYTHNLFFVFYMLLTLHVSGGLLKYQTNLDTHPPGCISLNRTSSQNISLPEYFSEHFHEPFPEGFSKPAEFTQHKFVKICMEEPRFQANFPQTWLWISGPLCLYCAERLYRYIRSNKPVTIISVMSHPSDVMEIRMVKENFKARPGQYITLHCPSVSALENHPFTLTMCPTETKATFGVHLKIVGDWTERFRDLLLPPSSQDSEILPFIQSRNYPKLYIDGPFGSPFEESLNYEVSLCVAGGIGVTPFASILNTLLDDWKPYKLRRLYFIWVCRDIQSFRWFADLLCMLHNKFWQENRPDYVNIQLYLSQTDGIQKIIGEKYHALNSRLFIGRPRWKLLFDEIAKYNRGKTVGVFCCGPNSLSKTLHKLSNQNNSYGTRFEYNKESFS

| SMILES | z-score [1] | composite z-score [2] | z-score [3] | z-score [4] | z-score [5] | z-score [6] | z-score [7] | z-score [8] | z-score [9] | z-score [10] |
| --- | --- | --- | --- | --- | --- | --- | --- | --- | --- | --- |
| COc1ccc([Si](C)(C)[C@H]2[C@H](CCn3cc([C@H](O)c4ccccc4)nn3)O[C@@]3(C(=O)N(Cc4ccc(N5C(=O)c6cccc7cccc5c67)cc4)c4ccccc43)[C@@H]2C)cc1 | 0.0759 (inactive) | 0.0091 | 1.97 (inactive) | 0.485 (inactive) | 0.0591 (inactive) | 0.646 (inactive) | 0.243 | 0.892 (inactive) | 0.925 (inactive) | 2.01 |
| CN(C)C(=O)C1N=C(c2ccc(OCCCO)cc2)N(c2ccccc2)O1 (stereo not given) | 0.975 (inactive) | 0.0509 | 18.3 (active) | 2.14 (inactive) | 0.0521 (inactive) | 0.325 (inactive) | 0.296 | -4.12 (inactive) | -0.509 (inactive) | -1.12 |
| [N-]=[N+]=Nc1ccccc1[C@H]1OC(c2ccc(OCCCO)cc2)=N[C@@]1(Cc1ccccc1)C(=O)N1CCCCC1 | 0.546 (inactive) | 0.51 | 31.2 (active) | 27.9 (active) | 2.35 (inactive) | 8.26 (active) | 0.583 | -1.52 (inactive) | 0.804 (inactive) | 1.62 |
| [N-]=[N+]=Nc1ccccc1C[C@]1(C(=O)N2CCOCC2)N=C(c2ccc(OCCCO)cc2)O[C@H]1c1ccccc1 | 1.61 (inactive) | -0.007 | 20.5 (active) | 4.95 (inactive) | 2.84 (inactive) | 1.43 (inactive) | 0.251 | 0.265 (inactive) | 0.719 (inactive) | -1.47 |
| O=C1OCC=C[C@H]2OC34C=CCN(c5ccc(Cl)cc5)C(=O)[C@H]3N(CCO)C(=O)[C@@H]4[C@@H]12 (stereo not given in full) | -0.367 (inactive) | -0.147 | 0.506 (inactive) | 0.0971 (inactive) | 0.111 (inactive) | 0.403 (inactive) | -0.677 | 1.12 (inactive) | 0.908 (inactive) | 1.31 |
| C=C(COC)/C(=C/C[C@H](OC(C)=O)c1ccc(OCCO)cc1)c1cc(C(=O)OC)ccc1OC | 1.28 (inactive) | 0.188 | 24.8 (active) | 7.54 (inactive) | 2.08 (inactive) | 1.14 (inactive) | 0.497 | 1.6 (inactive) | 1.03 (inactive) | -1.34 |
| COC(=O)C(CC#Cc1ccc2c(c1)[C@]1(C(=O)N2)[C@H](C(=O)N2CCN(c3ncccn3)CC2)[C@H]2C(=O)O[C@H](c3ccccc3)[C@H](c3ccccc3)N2[C@@H]1c1ccc(OCCO)cc1)C(=O)OC | 0.454 (inactive) | 0.2 | 11 (active) | 2.86 (inactive) | 1.03 (inactive) | 1.4 (inactive) | 0.311 | 1.36 (inactive) | 0.504 (inactive) | 1.53 |
| CCCC[C@@H]1C[C@H]1[C@@H](NC(=O)Cc1ccccc1)c1ccc(-c2ccccc2)cc1 | -0.71 (inactive) | 0.369 | 1.1 (inactive) | 0.283 (inactive) | 0.249 (inactive) | 0.345 (inactive) | 0.871 | -1.35 (inactive) | -0.123 (inactive) | 1.09 |
| OCC1CC(c2ccccc2)=NO1 (stereo not given) | 0.727 (inactive) | 0.0278 | 5.51 (inactive) | 0.623 (inactive) | -0.182 (inactive) | 0.206 (inactive) | 0.137 | -1.17 (inactive) | -0.137 (inactive) | 0.273 |
| COc1ccc(CCNC(=O)[C@@]2(Sc3ccc(C)cc3)CC(=O)N(C3Cc4ccccc4C3)[C@@H]2c2ccc(CO)cc2)cc1 | -0.336 (inactive) | 0.366 | 4.53 (inactive) | -0.205 (inactive) | -0.0174 (inactive) | -0.874 (inactive) | 1.66 | -2.19 (inactive) | -1.05 (inactive) | -4.9 |
| CCCNC(=O)[C@@H]1c2ccccc2C(=O)N(C(C)C)[C@H]1c1ccc(CO)cc1 | 0.737 (inactive) | 0.202 | 1.67 (inactive) | -0.1 (inactive) | 0.21 (inactive) | -0.21 (inactive) | -0.0878 | 0.162 (inactive) | 0.514 (inactive) | -0.0547 |
| CCOC(=O)C[C@H]1[C@H](OC(=O)c2ccc(C(=O)c3ccccc3)cc2)[C@@H](NC(=O)Cc2ccc(OC)cc2)c2cc(OCCCO)ccc2N1C(=O)c1ccccc1 | -0.915 (inactive) | -0.0762 | 2.41 (inactive) | -0.431 (inactive) | -0.937 (inactive) | 0.384 (inactive) | -0.408 | -1.25 (inactive) | 1.16 (inactive) | 0.303 |
| O=C1O[C@H](c2ccccc2)[C@H](c2ccccc2)N2[C@H]1[C@@H](C(=O)NC[C@H](O)c1ccccc1)[C@]1(C(=O)Nc3ccc(C#CCCO)cc31)[C@H]2c1ccc(OCCO)cc1 | 0.0129 (inactive) | 0.138 | 3.5 (inactive) | 1.19 (inactive) | 0.123 (inactive) | 0.663 (inactive) | -0.268 | 1.16 (inactive) | 0.861 (inactive) | 0.275 |
| COc1ccc(CCNC(=O)[C@@H]2c3ccccc3C(=O)N(Cc3cc(C(F)(F)F)cc(C(F)(F)F)c3)[C@H]2c2ccc(CO)cc2)cc1 | 0.0073 (inactive) | 0.108 | 4.55 (inactive) | 0.383 (inactive) | 0.767 (inactive) | 0.233 (inactive) | 0.154 | -1.75 (inactive) | 0.194 (inactive) | -0.077 |
| COCCOC(=O)N1C(=O)[C@@]2(c3ccccc31)[C@H](C(=O)N1CCN(c3ncccn3)CC1)[C@H]1C(=O)O[C@H](c3ccccc3)[C@H](c3ccccc3)N1[C@@H]2c1ccc(O)cc1 | 0.81 (inactive) | 0.0661 | 1.78 (inactive) | 0.672 (inactive) | 0.481 (inactive) | 0.261 (inactive) | 0.0481 | 1.25 (inactive) | -0.0154 (inactive) | 2.19 |
| CC[C@H]1C2=C3C(CC[C@H]4C(OCc5ccc(F)cc5C(F)(F)F)OC[C@](C)([C@@H]34)N(C(=O)OC(C)(C)C)C2)C(COC)C1COC (stereo not given in full) | -1.22 (inactive) | 0.409 | -0.0734 (inactive) | -0.0681 (inactive) | 0.337 (inactive) | 0.297 (inactive) | -0.371 | -0.67 (inactive) | -1.45 (inactive) | -1.54 |
| C=CCNC(=O)[C@H]1[C@@H]2C(=O)O[C@@H](c3ccccc3)[C@@H](c3ccccc3)N2[C@@H](c2ccc(O)cc2)[C@]12C(=O)N(C(=O)OCCOC)c1ccccc12 | -0.0476 (inactive) | -0.514 | 1.97 (inactive) | 0.481 (inactive) | 1.77 (inactive) | 0.148 (inactive) | -0.233 | 0.974 (inactive) | -0.168 (inactive) | 0.605 |
| COC(=O)[C@@]1(Cc2ccccc2)[C@@H]2C(=CC(=O)[C@H]2CC(=O)C(=O)N(C)C)CN1C(=O)c1ccccc1 | 0.174 (inactive) | 0.0093 | 4.6 (inactive) | 0.329 (inactive) | 0.864 (inactive) | 0.664 (inactive) | -0.52 | -0.0425 (inactive) | 0.705 (inactive) | 0.16 |
| Cc1cc(C)c(C(O)C2C=CC3C(=O)N(c4ccccc4)C(=O)C3N2Nc2ccc(C(C)C)cc2)c(C)c1 (stereo not given) | -1.53 (inactive) | 0.51 | 1.02 (inactive) | 1.14 (inactive) | 0.858 (inactive) | 1.05 (inactive) | -0.484 | -1.82 (inactive) | -3.87 (inactive) | -7.33 |
| CCCCN1CC=CC23O[C@@H]4/C=C\CCC(C)OC(=O)C4[C@H]2C(=O)N(C(CO)C(C)C)[C@@H]3C1=O (stereo not given in full) | -0.0695 (inactive) | 0.13 | 1.65 (inactive) | -0.361 (inactive) | 0.826 (inactive) | 0.406 (inactive) | 1.81 | 1.4 (inactive) | -0.506 (inactive) | 2.14 |
| CO[C@H]1O[C@H](CO)[C@@H](OC(=O)Nc2ccc3c(c2)OCO3)[C@H](OC(=O)c2cc3ccccc3[nH]2)[C@H]1OC(=O)c1cc2ccccc2[nH]1 | 0.599 (inactive) | -0.0162 | 1.48 (inactive) | -0.354 (inactive) | -0.739 (inactive) | -0.536 (inactive) | 1.26 | -3.78 (inactive) | -1.95 (inactive) | -3.47 |
| [N-]=[N+]=Nc1ccccc1[C@H]1OC(c2ccc(OCCCO)cc2)=N[C@@]1(CCS(=O)(=O)c1ccccc1)C(=O)NCCN1CCOCC1 | -0.0631 (inactive) | 0.458 | 28.9 (active) | 25.6 (active) | 0.931 (inactive) | 1.8 (inactive) | 0.468 | -2.18 (inactive) | -0.233 (inactive) | -1.47 |
| COC1OC[C@]2(C)[C@H]3C4=C(CN2C(=O)OC(C)(C)C)[C@H](C)C(CO)C(CO)C4CC[C@@H]13 (stereo not given in full) | -0.787 (inactive) | 1.13 | 0.884 (inactive) | -0.0719 (inactive) | 0.394 (inactive) | 0.494 (inactive) | 0.15 | -1.39 (inactive) | -0.651 (inactive) | -2.12 |
| O=C1OCCC=C[C@H]2OC34C=CCN(Cn5nnc6ccccc65)C(=O)[C@H]3N(CCCCCCO)C(=O)[C@@H]4C12 (stereo not given in full) | -0.051 (inactive) | -0.81 | 0.987 (inactive) | 1.02 (inactive) | 0.946 (inactive) | 0.748 (inactive) | 0.916 | 0.94 (inactive) | -0.201 (inactive) | 2.2 |
| C=C(C(=O)CC[C@@H](OC(C)=O)c1ccc(CO)o1)C(C)C | -0.167 (inactive) | -0.007 | 1.21 (inactive) | 0.0112 (inactive) | 0.493 (inactive) | -0.0113 (inactive) | -0.0282 | -0.354 (inactive) | 0.261 (inactive) | 0.483 |
